This is a sample that favours compounds with a hit; in the whole collection about 17% have one here.
TDP1 cell CPT: growth inhibition of DT40 Tdp1-/-;hTDP1 cells with camptothecin (screen for TDP1 inhibitors). chicken DT40 Tdp1-/-;hTDP1 cells + 20 nM CPT, ATP luminescence, 48 h. actives 12% (n = 420,000). Potency, µM (top dose mostly 46.2 µM), for the others: at the highest dose activity change, negative = growth inhibition, most hits filed as inhibitors; also: % is scaled to controls: 0 for no effect and ±100 for the full control effect; nearly all actives have a fitted effect of over 55% in size
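Chicken DT40 Tdp1-/- cells complemented with human TDP1, 400 cells/well, exposed to compounds plus 20 nM camptothecin for at least 48 h at 37 C; viability read as ATP content by CellTiter-Glo luminescence.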
ClpP mod: qHTS Assay for Activators of ClpP; ATP-dependent Clp protease proteolytic subunit (Bacillus subtilis (strain 168)), P80244; purified B. subtilis ClpP, FRET peptide cleavage, 20 min; Potency, µM (series often up to 57.5 µM), for inactives: top-dose activity change, negative = active; actives 1.9% (n = 340,000); active = well fitted falling curve with a large enough effect; inconclusive = small, poorly fitted or top-dose-only effect; inactive = no such curve, though single readings can be large or run the other way; also: the source files actives as falling curves though it sought activators and does not explain the sign; nearly all actives have a fitted effect of over 65% in size
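Buffer: 100 mM Tris/HCl pH8, 100 mM KCl, 0.05% low protease BSA, 2.5% glycerol, 0.01% Tween-20. ClpP 10 microg/mL final; 20 min RT; delta FRET normalized to ADEP and DMSO controls.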
TDP1 inh: blocks human tyrosyl-DNA phosphodiesterase 1; Q9NUW8; recombinant TDP1, AlphaScreen DNA substrate cleavage; Potency, µM (titrated, usually from 130 µM), for inactives: at the highest dose activity change, negative = inhibition, hits mostly inhibitors; actives 0.28% (n = 350,000); also: % is scaled to controls: 0 for no effect and ±100 for the full control effect; nearly all actives have a fitted effect of over 40% in size
Target sequence (Q9NUW8 whole entry, looked up): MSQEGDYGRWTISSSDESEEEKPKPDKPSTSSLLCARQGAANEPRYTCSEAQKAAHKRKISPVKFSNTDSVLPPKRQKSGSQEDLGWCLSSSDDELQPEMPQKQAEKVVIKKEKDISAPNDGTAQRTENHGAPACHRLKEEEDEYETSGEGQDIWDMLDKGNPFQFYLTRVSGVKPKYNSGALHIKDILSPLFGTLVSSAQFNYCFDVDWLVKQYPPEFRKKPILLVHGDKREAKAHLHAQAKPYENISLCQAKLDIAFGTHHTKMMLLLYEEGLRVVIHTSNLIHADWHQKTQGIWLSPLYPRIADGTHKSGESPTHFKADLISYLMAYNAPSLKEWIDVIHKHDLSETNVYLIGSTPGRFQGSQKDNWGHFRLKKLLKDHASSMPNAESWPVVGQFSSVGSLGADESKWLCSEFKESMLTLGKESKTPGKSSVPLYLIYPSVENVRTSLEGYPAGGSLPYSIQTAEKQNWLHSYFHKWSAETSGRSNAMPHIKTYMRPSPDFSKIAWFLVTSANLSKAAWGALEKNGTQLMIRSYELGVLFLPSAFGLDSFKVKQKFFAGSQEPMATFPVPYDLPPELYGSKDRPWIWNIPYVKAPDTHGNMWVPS
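E. coli-derived human Tdp1, 1 nM final. Cpd preinc 15 min RT; substrate 15 nM final, 5 min RT; AS bead mix 10 ug/ml final, 10 min RT. Signal loss = tyrosine-FITC cleavage. No-enzyme wells = max signal.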
DT40 TDP1 no CPT: qHTS for Inhibitors of human tyrosyl-DNA phosphodiesterase 1 (TDP1): qHTS in cells in absence of CPT | Potency, µM (top dose mostly 46.2 µM), without a hit: at the top dose activity change, negative = growth inhibition, hits mostly inhibitors | DT40 Tdp1-/- hTDP1 cells, no CPT, ATP luminescence, 48 h | actives 15% (n = 420,000); also: % is scaled to controls: 0 for no effect and ±100 for the full control effect; nearly all actives have a fitted effect of over 55% in size
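Cells were dispensed at 400 per well, compounds added by pin tool, plates incubated ≥48 hr at 37 °C, then CellTiter-Glo added for 30 min at room temperature before luminescence reading. Line: DT40 Tdp1-/- complemented with hTDP1; camptothecin omitted.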
An asterisk follows results filed as active; u = inconclusive; x = no result shown; [ ] = dose if it differs, or a comment. Unless noted, calls follow the shape of the dose curve; as a rule, active = well fitted curve in the direction sought with a large enough effect; inconclusive = small, poorly fitted or top-dose-only effect, or another doubt; inactive = no such curve, though single readings can be large; an effect the other way counts as inactive or inconclusive. Potency is read from the fitted curve at half-maximal effect.

SMILES	TDP1 cell CPT	ClpP mod	TDP1 inh	DT40 TDP1 no CPT
COc1ccccc1Cc1c(-c2ccc(OC)c(OC)c2)nc2cc(C)c(Br)c(C)n12	u	-20%	x	u
CC(=O)NCCNc1nc(-c2ccccc2CN(C)C)nc2ccccc12	13%	x	11%[56.1 µM]	4%
CCOc1cc(CNCCN2CCOCC2)ccc1OCc1ccccc1Cl	u	x	11%	18µM*
Nc1[nH]c(C(=O)c2ccccc2)c(-c2ccc(C(F)(F)F)cc2)c1C(=O)NCc1ccc(Cl)cc1Cl	u	-3%	x	u
CNCCCC1c2ccccc2C=Cc2ccccc21	u	4%	3%	23µM*
O=C(O)c1cc2cc(Cl)ccc2[nH]1	4%	-23%	4%	-5%
CC[n+]1c(/C=C(/C)SC)sc2ccccc21	4.6µM*	1%	3%	5.2µM*
CC(=NNC(=S)Nc1cccc(C)c1)c1ccccn1	0.018µM*	1%	x	0.033µM*
COc1ccc2nc(C)cc(NCc3cccc(C(F)(F)F)c3)c2c1	15µM*	x	10%	13µM*
C=CCOc1ccc(C2OC34CCCCC3C(C#N)(C#N)C2(C#N)C(=N)O4)cc1 (centres undefined)	13µM*	22µM*	0%	6.5µM*
CCc1ccccc1NC(=O)Nc1cc(C(=O)NCc2ccc(C)cc2)ccc1N1CCCC1	u	-1%	4%	u
CC1CCN(c2ccccc2NC(=O)c2ccc(F)cc2)CC1	-27%	0%	-3%	-16%
COc1ccccc1C(=O)Nc1ccc2c(c1)CCCN2C(=O)c1ccccc1	16µM*	0%	4%	13µM*
CC1=[N+](CC(=O)c2ccccc2)CCn2cccc21	-18%	x	0%	u
O=C(c1ccc(N2CCN(S(=O)(=O)c3ccccc3)CC2)c([N+](=O)[O-])c1)N1CCOCC1	u	1%	-1%	21µM*
CCOc1ccc(NC(=O)CCc2nnc3ccc(N4CCC5(CC4)OCCO5)nn23)cc1	-3%	-3%	5%	4%
COc1ccc(NC(=O)/C(Cl)=C(/Cl)S(=O)(=O)Cc2ccc(C)cc2)cn1	0.52µM*	6%	8%	0.82µM*
COC(=O)[C@@]12C[C@@H](CC(=O)N3CCSCC3)C(=O)N(CCc3ccc(OC)c(OC)c3)C1=CCC(C)(C)C2	u	0%	x	u
CN1CCc2c(sc(NC(=O)C3CCCN3S(=O)(=O)c3ccc(Cl)s3)c2C(N)=O)C1 (centres undefined)	-2%	x	-4%	u
CCOc1cc(CN2CCCC(N3CCN(c4ccc(F)cc4)CC3)C2)ccc1OC (centres undefined)	16µM*	2%	x	u
CCC(=O)c1ccc(OC)c(OC)c1OCc1ccccc1	-4%	-8%	x	u
CCOc1ccccc1C(=O)N/N=C/c1cccc2cccnc12	u	-1%	5%	u
CCCn1c(=O)c(C(=O)Nc2ccccc2)c(O)c2ccccc21	u	7%	3%	u
CC(=O)C1=C(c2ccccc2)NC(=O)NC1c1cccs1 (centres undefined)	12%	1%	x	2%
COc1ccc2[nH]cc(CCNc3ccnc(-c4ccc(C(=O)N(C)C)cc4)n3)c2c1	12µM*	x	x	12µM*
SMILES	TDP1 cell CPT	ClpP mod	TDP1 inh	DT40 TDP1 no CPT
CC(CSc1nc2ccccc2s1)Cn1c(N2CCCC2)nc2c1c(=O)[nH]c(=O)n2C (centres undefined)	u	0%	8%	16µM*
CCCCCCCCCCCCCCCC(=O)OCCC1CCN(CCCN2c3ccccc3Sc3ccc(S(=O)(=O)N(C)C)cc32)CC1	1%	x	x	-20%
CCOC(=O)C1(C)CCCN1C(=O)c1ccc2ccccc2c1 (centres undefined)	u	0%	x	18µM*
Cc1c(NC=C(C#N)C#N)c(=O)n(-c2ccccc2)n1C	3%	-1%	7%	-16%
COc1ccc(Oc2ncc3nc(-c4ccc(F)cc4)c(=O)n(Cc4cccs4)c3n2)cc1	12%	x	x	-4%
CCN(CC)C(=O)Cn1c(=O)nc(-c2ccccc2F)c2cc(Cl)ccc21	-8%	-6%	9%	-10%
CCN(CC)C(=O)C1CCN(S(=O)(=O)c2ccc3oc4ccccc4c3c2)CC1	21µM*	-1%	1%	16µM*
CCCCNC(=O)c1onc(CSc2ccc(F)c(F)c2)c1C(=O)NCCCC	16µM*	0%	x	u
CC1(C(=O)NCCc2ccccc2)Cc2c(-c3ccc(C(N)=O)cc3)ccnc2O1 (centres undefined)	16µM*	-15%	x	u
CN1CCc2c(sc3c2C(=O)NC(c2cn(Cc4ccccc4)c4ccccc24)N3)C1 (centres undefined)	21µM*	16µM*	6%	23µM*
CC(=O)c1sc(N/N=C\c2c(O)ccc3ccccc23)nc1C	0.92µM*	x	x	0.92µM*
Cc1cc(C(=O)N2CCCC(N3CCN(c4cccc(C(F)(F)F)c4)CC3)C2)nn1C (centres undefined)	u	-1%	3%	u
O=C(O)c1cc(N(Cc2ccccc2O)Cc2cc(O)ccc2O)ccc1O	u	x	u	21µM*
COc1ccc(C)cc1NC(=O)C1CCCN(S(=O)(=O)c2cccc3cccnc23)C1 (centres undefined)	u	0%	x	u
Cc1ccc(/C=C2\SC(=S)N(CCCC(=O)Nc3cccc(C(=O)O)c3)C2=O)cc1	1%	-17%	6%	9%
CC(=O)N1CCCc2cc(S(=O)(=O)NC(C(=O)NC3CCCCC3)C(C)C)ccc21 (centres undefined)	-8%	16µM*	8%	u
CCCNC(=O)c1cc(C2CCCCN2S(=O)(=O)c2ccc(F)cc2F)on1 (centres undefined)	0%	2%	x	-27%
COc1ccc2nc(NC(=O)c3nc(SCc4ccc(F)cc4)ncc3Cl)sc2c1	-20%	0%	7%	u
Cc1ccc(C)c(NC(=O)CN2C(=O)c3cccnc3Oc3ccc(C)cc32)c1	u	-1%	-2%	u
C(=C\c1nc(-c2ccccc2)oc1Nc1ccc2ccccc2c1)/c1ccccc1	x	x	6%	x
COc1ccc(N2CC(C(=O)Nc3cc(C(F)(F)F)ccc3N3CCCC3)CC2=O)c(OC)c1 (centres undefined)	u	x	-4%	23µM*
COc1ccc([C@H]2[C@@H](C#N)[C@H](C#N)N3CCCN23)cc1	-12%	-26%	0%	11%
O=C1S/C(=C/c2ccccc2F)C(=O)N1CCN=C1NS(=O)(=O)c2ccccc21	16µM*	-23%	1%	u
Cc1cc(=O)cc2oc3cc(N)c(-c4c(C)cc(O)cc4O)c(C)c3nc1-2	5%	x	7%[56.1 µM]	-24%
CC(C)Oc1cccc(-c2cc(C(=O)NN3CCOCC3)c3ccccc3n2)c1	15µM*	-3%	4%	10µM*

Bioassay records from PubChem BioAssay.
